# From paper PMC7862700, “An all-to-all approach to the identification of sequence-specific readers for epigenetic DNA modifications on cytosine”
# Experiments:
# Assay in all cases: DAPPL (digital affinity profiling via proximity ligation, sequencing); 10 mM Tris-HCl pH 7.5, 50 mM NaCl, 1 mM DTT, 4% glycerol, room temperature, 30 min; GST-TFs on glutathione beads, 16-mer random dsDNA library, 0.1% formaldehyde crosslink after washing; high values mean tight binding
# FEV = molecular target: T1, FEV (Homo sapiens, UniProt Q99581 1-238); details: protein: recombinant; tags: N-terminal GST; dsDNA, one strand shown
# T1 sequence: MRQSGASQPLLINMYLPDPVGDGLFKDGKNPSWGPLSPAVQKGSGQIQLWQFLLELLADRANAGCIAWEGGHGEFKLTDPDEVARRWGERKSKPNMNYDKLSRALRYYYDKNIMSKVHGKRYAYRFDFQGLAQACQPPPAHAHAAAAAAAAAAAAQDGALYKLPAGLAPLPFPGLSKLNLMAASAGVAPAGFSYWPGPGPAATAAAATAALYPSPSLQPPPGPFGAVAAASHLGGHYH
# Method in brief: (§1)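 Each value of binding signal is a hexamer's read frequency for a factor divided by the same hexamer's frequency in the tag-only sample. Barcoded, bead-captured GST fusions of human transcription factors made in yeast were pooled with that sample and incubated with 200 nmole of a random double-stranded 16-mer DNA library in Tris/NaCl/DTT/glycerol buffer at room temperature for 30 min. Washing, 0.1% formaldehyde crosslinking, proximity ligation, PCR and Illumina NextSeq500 sequencing followed.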
# ETV5 = ETV5 (Homo sapiens, UniProt P41161 1-510); details: protein: recombinant; tags: N-terminal GST; dsDNA, one strand shown
# Chain of ETV5 (P41161 whole entry): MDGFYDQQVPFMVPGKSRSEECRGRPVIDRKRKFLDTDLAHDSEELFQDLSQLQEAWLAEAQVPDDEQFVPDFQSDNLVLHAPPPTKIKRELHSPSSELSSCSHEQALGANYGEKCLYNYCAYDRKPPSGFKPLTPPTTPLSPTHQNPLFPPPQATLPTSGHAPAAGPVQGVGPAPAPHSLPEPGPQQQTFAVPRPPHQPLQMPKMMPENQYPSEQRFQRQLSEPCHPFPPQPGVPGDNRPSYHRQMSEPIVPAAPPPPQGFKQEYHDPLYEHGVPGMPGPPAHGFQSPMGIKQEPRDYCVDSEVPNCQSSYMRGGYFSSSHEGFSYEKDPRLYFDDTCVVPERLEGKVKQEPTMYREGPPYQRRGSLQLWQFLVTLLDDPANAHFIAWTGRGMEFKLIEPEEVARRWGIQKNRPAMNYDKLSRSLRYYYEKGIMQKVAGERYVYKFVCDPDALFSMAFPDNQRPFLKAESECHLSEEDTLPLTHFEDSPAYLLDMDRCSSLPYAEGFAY
# Method in brief: as §1
# HSF1 = HSF1 (Homo sapiens, UniProt Q00613 1-529); details: protein: recombinant; tags: N-terminal GST; chain copies: 3; dsDNA, one strand shown
# Chain of HSF1 (Q00613 whole entry): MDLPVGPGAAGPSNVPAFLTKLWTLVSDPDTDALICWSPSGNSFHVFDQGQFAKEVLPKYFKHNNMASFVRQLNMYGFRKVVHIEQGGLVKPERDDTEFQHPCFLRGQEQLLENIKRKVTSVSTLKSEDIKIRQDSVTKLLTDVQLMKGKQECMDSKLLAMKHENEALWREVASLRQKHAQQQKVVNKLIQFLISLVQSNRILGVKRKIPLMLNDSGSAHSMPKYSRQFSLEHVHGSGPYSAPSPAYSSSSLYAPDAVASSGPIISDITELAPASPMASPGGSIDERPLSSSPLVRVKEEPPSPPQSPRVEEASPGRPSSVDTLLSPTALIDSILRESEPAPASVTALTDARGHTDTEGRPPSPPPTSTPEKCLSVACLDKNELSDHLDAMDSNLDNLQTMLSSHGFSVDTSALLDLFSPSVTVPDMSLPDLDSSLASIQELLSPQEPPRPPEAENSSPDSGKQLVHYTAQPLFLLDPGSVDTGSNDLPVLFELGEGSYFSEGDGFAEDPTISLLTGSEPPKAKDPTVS
# Method in brief: as §1
# SPIC = molecular target: T2, SPIC (Homo sapiens, UniProt Q8N5J4 1-248); details: protein: recombinant; tags: N-terminal GST; dsDNA, one strand shown
# T2 sequence: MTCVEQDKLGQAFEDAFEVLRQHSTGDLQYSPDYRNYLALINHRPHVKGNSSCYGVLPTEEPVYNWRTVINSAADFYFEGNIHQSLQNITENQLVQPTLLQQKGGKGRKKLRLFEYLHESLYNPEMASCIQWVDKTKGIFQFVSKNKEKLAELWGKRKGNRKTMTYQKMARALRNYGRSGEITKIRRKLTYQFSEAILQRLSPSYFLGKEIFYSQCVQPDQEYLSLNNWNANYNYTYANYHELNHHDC
# Method in brief: as §1
# ELF4 = ELF4 (Homo sapiens, UniProt Q99607 1-663); details: protein: recombinant; tags: N-terminal GST; dsDNA, one strand shown
# Chain of ELF4 (Q99607 whole entry): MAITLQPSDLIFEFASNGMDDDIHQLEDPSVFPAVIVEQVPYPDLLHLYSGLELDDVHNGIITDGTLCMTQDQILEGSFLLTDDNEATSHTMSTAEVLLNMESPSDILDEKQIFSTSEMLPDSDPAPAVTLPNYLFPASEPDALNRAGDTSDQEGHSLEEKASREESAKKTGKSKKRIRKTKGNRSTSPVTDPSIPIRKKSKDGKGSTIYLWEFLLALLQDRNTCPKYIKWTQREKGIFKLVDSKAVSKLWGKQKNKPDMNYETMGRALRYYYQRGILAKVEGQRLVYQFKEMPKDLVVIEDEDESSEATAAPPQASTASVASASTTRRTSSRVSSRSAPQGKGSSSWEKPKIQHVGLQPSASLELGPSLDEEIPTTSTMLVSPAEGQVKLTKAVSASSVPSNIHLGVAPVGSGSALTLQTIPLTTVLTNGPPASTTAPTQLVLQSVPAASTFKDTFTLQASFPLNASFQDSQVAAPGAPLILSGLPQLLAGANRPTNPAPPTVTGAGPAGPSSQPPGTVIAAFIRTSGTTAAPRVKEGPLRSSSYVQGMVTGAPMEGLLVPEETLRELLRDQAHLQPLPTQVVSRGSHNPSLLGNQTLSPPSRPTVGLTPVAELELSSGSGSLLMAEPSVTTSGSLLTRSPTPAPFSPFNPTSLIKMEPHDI
# Method in brief: as §1
# ELK4 = molecular target: T3, ELK4 (Homo sapiens, UniProt P28324-2 1-405); details: protein: recombinant; tags: N-terminal GST; dsDNA, one strand shown
# T3 sequence: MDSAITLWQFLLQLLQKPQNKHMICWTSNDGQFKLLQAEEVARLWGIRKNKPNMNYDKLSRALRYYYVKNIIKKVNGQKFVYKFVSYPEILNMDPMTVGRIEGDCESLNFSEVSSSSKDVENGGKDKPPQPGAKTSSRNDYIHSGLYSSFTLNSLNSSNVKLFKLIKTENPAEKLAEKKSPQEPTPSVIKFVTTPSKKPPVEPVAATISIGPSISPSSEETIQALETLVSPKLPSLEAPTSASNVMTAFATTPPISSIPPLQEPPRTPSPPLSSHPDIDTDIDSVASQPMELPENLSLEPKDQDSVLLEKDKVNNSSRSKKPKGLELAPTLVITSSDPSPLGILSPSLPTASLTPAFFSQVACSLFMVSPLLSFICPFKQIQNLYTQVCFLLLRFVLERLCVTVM
# Method in brief: as §1
# ETV2 = molecular target: T4, ETV2 (Homo sapiens, UniProt O00321 1-342); details: protein: recombinant; tags: N-terminal GST; dsDNA, one strand shown
# T4 sequence: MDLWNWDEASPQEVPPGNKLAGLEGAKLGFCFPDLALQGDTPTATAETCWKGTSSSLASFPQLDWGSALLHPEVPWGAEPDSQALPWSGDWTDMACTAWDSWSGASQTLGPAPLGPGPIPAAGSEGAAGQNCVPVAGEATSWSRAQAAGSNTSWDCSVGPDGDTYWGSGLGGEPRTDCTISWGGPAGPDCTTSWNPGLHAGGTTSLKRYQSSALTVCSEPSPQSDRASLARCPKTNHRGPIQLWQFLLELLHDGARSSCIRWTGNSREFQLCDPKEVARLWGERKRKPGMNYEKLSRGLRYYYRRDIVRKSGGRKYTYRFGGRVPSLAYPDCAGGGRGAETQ
# Method in brief: as §1
# ELF3 = molecular target: T5, ELF3 (Homo sapiens, UniProt P78545 1-371); details: protein: recombinant; tags: N-terminal GST; dsDNA, one strand shown
# T5 sequence: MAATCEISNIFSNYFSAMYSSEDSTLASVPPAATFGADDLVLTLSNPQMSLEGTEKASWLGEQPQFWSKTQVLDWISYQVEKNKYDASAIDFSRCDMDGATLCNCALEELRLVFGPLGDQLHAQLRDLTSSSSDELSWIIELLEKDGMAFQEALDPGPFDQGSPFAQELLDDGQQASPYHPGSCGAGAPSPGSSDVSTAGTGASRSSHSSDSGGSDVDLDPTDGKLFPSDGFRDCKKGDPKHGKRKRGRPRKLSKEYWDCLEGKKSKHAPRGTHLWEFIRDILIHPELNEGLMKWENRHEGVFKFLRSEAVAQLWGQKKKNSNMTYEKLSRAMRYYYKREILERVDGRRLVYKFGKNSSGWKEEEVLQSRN
# Method in brief: as §1
# CRX = CRX (Homo sapiens, UniProt O43186 1-299); details: protein: recombinant; tags: N-terminal GST; dsDNA, one strand shown
# Chain of CRX (O43186 whole entry): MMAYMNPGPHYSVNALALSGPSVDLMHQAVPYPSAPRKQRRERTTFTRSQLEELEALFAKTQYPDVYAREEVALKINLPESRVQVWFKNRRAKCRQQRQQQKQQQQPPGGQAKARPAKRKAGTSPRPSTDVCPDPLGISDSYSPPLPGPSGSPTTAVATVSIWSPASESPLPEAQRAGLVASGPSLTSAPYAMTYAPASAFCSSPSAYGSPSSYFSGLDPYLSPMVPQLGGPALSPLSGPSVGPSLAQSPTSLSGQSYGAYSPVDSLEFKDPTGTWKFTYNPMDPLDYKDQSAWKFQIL
# Method in brief: as §1
# ETV1 = ETV1 (Homo sapiens, UniProt P50549 1-477); details: protein: recombinant; tags: N-terminal GST; dsDNA, one strand shown
# Chain of ETV1 (P50549 whole entry): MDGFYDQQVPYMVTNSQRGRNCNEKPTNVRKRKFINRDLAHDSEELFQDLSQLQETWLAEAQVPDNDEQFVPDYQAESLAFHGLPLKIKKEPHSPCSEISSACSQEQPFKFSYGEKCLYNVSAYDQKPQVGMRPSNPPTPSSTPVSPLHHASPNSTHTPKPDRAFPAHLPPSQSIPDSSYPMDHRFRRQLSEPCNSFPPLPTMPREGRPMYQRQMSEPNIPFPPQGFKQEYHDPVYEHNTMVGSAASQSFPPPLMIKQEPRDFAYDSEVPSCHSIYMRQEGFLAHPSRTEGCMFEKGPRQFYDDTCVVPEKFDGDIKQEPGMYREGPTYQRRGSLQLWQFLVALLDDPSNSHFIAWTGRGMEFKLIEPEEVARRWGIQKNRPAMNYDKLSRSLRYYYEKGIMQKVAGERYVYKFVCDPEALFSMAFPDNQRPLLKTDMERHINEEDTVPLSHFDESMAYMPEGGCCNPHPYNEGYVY
# Method in brief: as §1
# ERF = molecular target: T6, ERF (Homo sapiens, UniProt P50548 1-548); details: protein: recombinant; tags: N-terminal GST; dsDNA, one strand shown
# T6 sequence: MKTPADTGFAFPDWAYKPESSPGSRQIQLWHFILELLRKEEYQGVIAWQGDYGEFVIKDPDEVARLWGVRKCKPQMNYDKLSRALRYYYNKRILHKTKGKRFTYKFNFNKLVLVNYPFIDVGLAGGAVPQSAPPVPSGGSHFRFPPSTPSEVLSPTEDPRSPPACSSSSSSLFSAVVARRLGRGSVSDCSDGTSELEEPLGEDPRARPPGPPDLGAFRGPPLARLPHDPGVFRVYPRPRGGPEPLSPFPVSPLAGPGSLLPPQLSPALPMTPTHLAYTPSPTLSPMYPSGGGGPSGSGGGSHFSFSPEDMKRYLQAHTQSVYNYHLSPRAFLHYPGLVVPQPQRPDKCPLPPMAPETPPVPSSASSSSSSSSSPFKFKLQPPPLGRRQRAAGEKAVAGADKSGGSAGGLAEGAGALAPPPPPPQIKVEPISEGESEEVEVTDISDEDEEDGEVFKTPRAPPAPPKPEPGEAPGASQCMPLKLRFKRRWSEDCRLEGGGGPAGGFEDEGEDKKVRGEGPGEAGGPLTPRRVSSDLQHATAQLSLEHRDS
# Method in brief: as §1
# ETV3L = molecular target: T7, ETV3L (Homo sapiens, UniProt Q6ZN32 1-361); details: protein: recombinant; tags: N-terminal GST; dsDNA, one strand shown
# T7 sequence: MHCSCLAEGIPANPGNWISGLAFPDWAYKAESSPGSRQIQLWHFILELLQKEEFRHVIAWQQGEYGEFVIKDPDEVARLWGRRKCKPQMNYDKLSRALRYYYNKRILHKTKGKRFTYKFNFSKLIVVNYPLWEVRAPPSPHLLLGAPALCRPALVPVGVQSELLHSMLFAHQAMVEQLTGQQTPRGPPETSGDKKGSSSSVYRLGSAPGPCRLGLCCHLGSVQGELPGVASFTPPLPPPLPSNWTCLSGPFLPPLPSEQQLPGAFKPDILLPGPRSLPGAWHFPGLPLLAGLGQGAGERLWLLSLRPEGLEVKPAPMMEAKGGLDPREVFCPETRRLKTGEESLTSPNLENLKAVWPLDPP
# Method in brief: as §1
# ETS2 = molecular target: T8, ETS2 (Homo sapiens, UniProt P15036 1-469); details: protein: recombinant; tags: N-terminal GST; dsDNA, one strand shown
# T8 sequence: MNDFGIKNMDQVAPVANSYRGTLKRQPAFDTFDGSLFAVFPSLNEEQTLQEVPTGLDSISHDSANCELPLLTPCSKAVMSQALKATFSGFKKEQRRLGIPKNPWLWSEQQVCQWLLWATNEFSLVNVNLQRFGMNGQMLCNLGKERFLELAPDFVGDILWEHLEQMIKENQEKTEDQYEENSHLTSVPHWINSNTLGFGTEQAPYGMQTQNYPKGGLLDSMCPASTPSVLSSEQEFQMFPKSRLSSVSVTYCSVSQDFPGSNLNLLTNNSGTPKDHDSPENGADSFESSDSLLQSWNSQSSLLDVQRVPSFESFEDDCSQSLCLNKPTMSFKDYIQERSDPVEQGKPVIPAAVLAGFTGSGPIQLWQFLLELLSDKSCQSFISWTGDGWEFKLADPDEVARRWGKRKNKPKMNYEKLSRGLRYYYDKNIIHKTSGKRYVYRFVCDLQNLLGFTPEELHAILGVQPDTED
# Method in brief: as §1
# SPDEF = molecular target: T9, SPDEF (Homo sapiens, UniProt O95238 1-335); details: protein: recombinant; tags: N-terminal GST; dsDNA, one strand shown
# T9 sequence: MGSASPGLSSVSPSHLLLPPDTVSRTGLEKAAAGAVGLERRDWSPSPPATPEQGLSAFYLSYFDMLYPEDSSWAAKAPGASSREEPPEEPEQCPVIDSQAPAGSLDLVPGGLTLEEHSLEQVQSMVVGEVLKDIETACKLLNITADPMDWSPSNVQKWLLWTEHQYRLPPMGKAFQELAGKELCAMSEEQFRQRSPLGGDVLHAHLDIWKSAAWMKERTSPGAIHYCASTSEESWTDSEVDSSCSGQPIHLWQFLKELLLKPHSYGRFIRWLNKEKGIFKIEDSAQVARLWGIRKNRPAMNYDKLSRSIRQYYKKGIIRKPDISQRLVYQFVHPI
# Method in brief: as §1
# ETV7 = molecular target: T10, ETV7 (Homo sapiens, UniProt Q9Y603 1-341); details: protein: recombinant; tags: N-terminal GST; dsDNA, one strand shown
# T10 sequence: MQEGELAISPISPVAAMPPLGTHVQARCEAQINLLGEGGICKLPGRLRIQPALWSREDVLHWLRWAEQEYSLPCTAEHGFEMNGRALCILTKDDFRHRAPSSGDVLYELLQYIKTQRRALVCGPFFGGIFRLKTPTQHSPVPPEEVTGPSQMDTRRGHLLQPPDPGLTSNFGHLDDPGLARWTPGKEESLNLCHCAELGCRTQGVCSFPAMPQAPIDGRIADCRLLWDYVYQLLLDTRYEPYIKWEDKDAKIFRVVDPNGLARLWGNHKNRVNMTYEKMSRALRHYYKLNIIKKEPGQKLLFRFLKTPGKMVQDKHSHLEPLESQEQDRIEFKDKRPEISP
# Method in brief: as §1
# ELF5 = molecular target: T11, ELF5 (Homo sapiens, UniProt Q9UKW6-2 1-255); details: protein: recombinant; tags: N-terminal GST; dsDNA, one strand shown
# T11 sequence: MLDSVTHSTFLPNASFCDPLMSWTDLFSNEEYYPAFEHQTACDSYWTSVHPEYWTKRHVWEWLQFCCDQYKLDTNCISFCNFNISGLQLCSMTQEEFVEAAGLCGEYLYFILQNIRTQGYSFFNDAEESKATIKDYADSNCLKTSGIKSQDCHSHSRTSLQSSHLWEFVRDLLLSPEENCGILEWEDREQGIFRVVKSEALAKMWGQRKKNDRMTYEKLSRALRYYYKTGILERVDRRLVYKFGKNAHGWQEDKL
# Method in brief: as §1
# ETV3 = molecular target: T12, ETV3 (Homo sapiens, UniProt P41162-2 1-143); details: protein: recombinant; tags: N-terminal GST; dsDNA, one strand shown
# T12 sequence: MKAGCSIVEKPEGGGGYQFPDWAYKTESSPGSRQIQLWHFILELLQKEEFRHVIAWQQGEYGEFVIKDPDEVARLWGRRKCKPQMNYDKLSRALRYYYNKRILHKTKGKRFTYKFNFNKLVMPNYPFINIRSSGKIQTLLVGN
# Method in brief: as §1
# ETV6 = ETV6 (Homo sapiens, UniProt P41212 1-452); details: protein: recombinant; tags: N-terminal GST; dsDNA, one strand shown
# Chain of ETV6 (P41212 whole entry): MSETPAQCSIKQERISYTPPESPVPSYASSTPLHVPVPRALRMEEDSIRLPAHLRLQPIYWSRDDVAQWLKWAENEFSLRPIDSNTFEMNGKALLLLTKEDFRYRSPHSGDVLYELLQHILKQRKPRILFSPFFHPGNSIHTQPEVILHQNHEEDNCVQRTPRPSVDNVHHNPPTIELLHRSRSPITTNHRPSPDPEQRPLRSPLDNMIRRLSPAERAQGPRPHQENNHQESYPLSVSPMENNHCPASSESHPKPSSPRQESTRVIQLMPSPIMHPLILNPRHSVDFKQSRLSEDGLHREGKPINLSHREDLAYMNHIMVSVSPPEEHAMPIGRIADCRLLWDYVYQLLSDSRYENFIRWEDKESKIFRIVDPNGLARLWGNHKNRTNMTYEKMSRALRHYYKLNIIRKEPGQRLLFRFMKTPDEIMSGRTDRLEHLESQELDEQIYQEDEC
# Method in brief: as §1
sequence,measurement,setting,value
TTCTTA,binding signal,FEV,"1.32 fold enrichment (6-mer frequency, TF over GST control)"
same,binding signal,ETV5,"1.33 fold enrichment (6-mer frequency, TF over GST control)"
same,binding signal,HSF1,"1.85 fold enrichment (6-mer frequency, TF over GST control)"
same,binding signal,SPIC,"1.71 fold enrichment (6-mer frequency, TF over GST control)"
same,binding signal,ELF4,"1.41 fold enrichment (6-mer frequency, TF over GST control)"
same,binding signal,ELK4,"1.5 fold enrichment (6-mer frequency, TF over GST control)"
same,binding signal,ETV2,"1.36 fold enrichment (6-mer frequency, TF over GST control)"
same,binding signal,ELF3,"1.47 fold enrichment (6-mer frequency, TF over GST control)"
same,binding signal,CRX,"2.21 fold enrichment (6-mer frequency, TF over GST control)"
same,binding signal,ETV1,"1.36 fold enrichment (6-mer frequency, TF over GST control)"
same,binding signal,ERF,"1.21 fold enrichment (6-mer frequency, TF over GST control)"
same,binding signal,ETV3L,"1.4 fold enrichment (6-mer frequency, TF over GST control)"
same,binding signal,ETS2,"1.24 fold enrichment (6-mer frequency, TF over GST control)"
same,binding signal,SPDEF,"1.4 fold enrichment (6-mer frequency, TF over GST control)"
same,binding signal,ETV7,"1.38 fold enrichment (6-mer frequency, TF over GST control)"
same,binding signal,ELF5,"1.35 fold enrichment (6-mer frequency, TF over GST control)"
same,binding signal,ETV3,"1.34 fold enrichment (6-mer frequency, TF over GST control)"
same,binding signal,ETV6,"1.4 fold enrichment (6-mer frequency, TF over GST control)"
